# High-throughput results: PubChem BioAssay, National Center for Advancing Translational Sciences (NCATS)
# Sampled rows, rich in hits. Any-hit rate of the full collection: about 3.1%.
# TRb SRC2 PPI = qHTS for Inhibitors of the Interaction of Thyroid Hormone Receptor and Steroid Receptor Coregulator 2; 280,000 tested, 0.065% active; Potency, µM (titrated, usually from 106 µM), most hits filed as inhibitors; TRbeta-SRC2 peptide binding, fluorescence polarization; receptor liganded with 1 µM T3; Thyroid hormone receptor beta (Homo sapiens), P10828; AID 1469, 2008; also: nearly all actives have a fitted effect of over 50% in size
# Target sequence (P10828 whole entry, looked up): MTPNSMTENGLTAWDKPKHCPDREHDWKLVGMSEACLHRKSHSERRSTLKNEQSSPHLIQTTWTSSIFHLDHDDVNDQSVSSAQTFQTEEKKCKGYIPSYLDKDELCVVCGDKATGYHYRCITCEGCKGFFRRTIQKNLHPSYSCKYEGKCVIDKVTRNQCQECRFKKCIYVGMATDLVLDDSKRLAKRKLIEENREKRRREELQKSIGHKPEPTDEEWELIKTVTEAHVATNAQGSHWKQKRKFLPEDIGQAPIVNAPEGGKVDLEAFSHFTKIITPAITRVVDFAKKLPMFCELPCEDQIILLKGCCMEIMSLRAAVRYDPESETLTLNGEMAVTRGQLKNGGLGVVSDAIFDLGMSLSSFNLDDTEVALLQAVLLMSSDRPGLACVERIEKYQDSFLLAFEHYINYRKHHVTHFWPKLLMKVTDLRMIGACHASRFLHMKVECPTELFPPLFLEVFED
#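 TRb LBD 0.6 uM + Texas Red SRC2 peptide 20 nM, 1 uM T3, Tris buffer w/ 5% DMSO; compound pinned, 5 h RT; FP read ex 555/em 632; normalized to unbound and bound controls.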
# Tau fluor counter = Counterscreen qHTS for Inhibitors of Tau Fibril Formation, Fluorescence Polarization | tau K18 P301L Alexa594 fluorescence, heparin fibrillization | Potency, µM (doses to about 57.7 µM) | 280,000 tested, 0.93% active; also: nearly all actives have a fitted effect of over 55% in size
#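 Human tau K18 P301L (15 uM unlabeled, 0.24 uM Alexa 594-labeled) in 100 mM sodium acetate pH 7 with 20 uM heparin, 6 hr at 37 C. ThT 30 uM added, 1 hr ambient; Alexa 594 FP and total fluorescence read at 555/632 nm.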
# TexasRed fluor = Total Fluorescence Counterscreen for Inhibitors of the Interaction of Thyroid Hormone Receptor and Steroid Receptor Coregulator 2; TRb/SRC2 Texas Red total fluorescence interference; Potency, µM (series often up to 106 µM); 280,000 tested, 0.29% active; AID 1479, 2009; active = well fitted curve in either direction with a large enough effect; inconclusive = small, poorly fitted or top-dose-only effect
#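 Human TRb ligand-binding domain at 0.6 uM with 20 nM Texas Red SRC2 peptide in Tris buffer containing 1 uM T3 and 5% DMSO, incubated with compound 5 h at ambient temperature. Total fluorescence (555/632 nm) calculated as parallel + 2 × perpendicular.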
# Tau fibril ThT = qHTS for Inhibitors of Tau Fibril Formation, Thioflavin T Binding. Potency, µM (highest dose often 57.4 µM), usual class: inhibitors. AID 1460, 2008. recombinant tau K18 P301L (four-repeat tau fragment), heparin-induced fibrillization, ThT fluorescence. 270,000 tested, 2.1% active; also: nearly all actives have a fitted effect of over 55% in size
#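 Aggregation was driven by heparin (20 uM final) acting on recombinant tau […] bearing P301L in 100 mM sodium acetate pH 7; fibrils were detected with Thioflavin T.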
# Tau FP inhib = qHTS for Inhibitors of Tau Fibril Formation, Fluorescence Polarization. Microtubule-associated protein tau (Homo sapiens), P10636. K18 P301L tau heparin fibrillization, Alexa594 FP, 6 h. Potency, µM (highest dose often 57.7 µM), actives largely listed as inhibitors. 280,000 tested, 0.39% active. AID 1468, 2008; also: nearly all actives have a fitted effect of over 55% in size
#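 K18 P301L tau (15 uM unlabeled/0.24 uM Alexa 594-labeled, final) + compound + heparin 20 uM final; 100 mM NaOAc pH 7; 6 hr 37 C; ThT 30 uM final added, 1 hr RT; FP ex 555/em 632 nm.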
# Hits are given with their value; n = inactive; u = inconclusive; x = no result shown; [ ] = another dose, or the depositor's remark. Unless noted, calls follow the shape of the dose curve; as a rule, active = well fitted curve in the direction sought with a large enough effect; inconclusive = small, poorly fitted or top-dose-only effect, or another doubt; inactive = no such curve, though single readings can be large; an effect the other way counts as inactive or inconclusive.
SMILES,TRb SRC2 PPI,Tau fluor counter,TexasRed fluor,Tau fibril ThT,Tau FP inhib
CCc1ccccc1NC(=O)CN(c1ccccc1)S(=O)(=O)c1ccsc1C(=O)OC,n,n,u,n,n
Cc1ccc2nc(C)c(C(=O)N/N=C/c3ccccc3[N+](=O)[O-])cc2c1,n,n,n,n,n
COc1ccccc1CNC(=O)C1CC(c2ccccc2[N+](=O)[O-])=NO1 (stereo unspecified),n,n,n,n,n
CCN(CC)CCNC(=O)c1cc2c(=O)[nH]c3ccc(C)cc3c2s1,n,n,n,n,n
COc1ccccc1-c1noc(-c2ccc(NCc3ccco3)c([N+](=O)[O-])c2)n1,n,n,n,n,n
Cn1cc(S(=O)(=O)N2CCCC2)cc1C(=O)Nc1ccc(C(F)(F)F)cc1,n,n,44.7µM[quencher],n,n
Cc1cc(Nc2ccccc2)nc(NCc2ccccc2)n1,n,17.8µM[quencher],n,n,u
CCCSc1ncc(Cl)c(C(=O)Nc2c(C(=O)Nc3ccc(OC)cc3)oc3ccccc23)n1,n,n,n,n,u
Cc1c(CCOC(=O)C23CC4CC(CC(C4)C2)C3)sc[n+]1CC#N,n,n,n,n,n
O=C(/C=C/c1cccs1)Nc1ccncc1,n,n,n,n,n
O=C1/C(=C/c2cccs2)SC(=S)N1NS(=O)(=O)c1ccccc1,n,n,n,18µM,n
Cn1nc(-c2ccccn2)nc2c(=O)n(C)c(=O)nc1-2,u,n,n,5.62µM,u
COc1cc(SC#N)ccc1N=Cc1c(C)[nH]n(-c2ccc(C)c(C)c2)c1=O,n,n,n,18µM,u
Fc1ccc(Nc2nc(-c3cccc(Cl)c3)c3c(n2)-c2ccccc2OC3)cc1,n,n,n,u,n
O=C(COc1cccnc1[N+](=O)[O-])c1ccc(Cl)s1,n,u,n,5µM,10µM
CCCCNc1cc(C)nc(NCc2ccccc2)n1,n,n,n,n,n
CCn1c(O)c(/C=N/N=C2CCCC2)c2ccc(C3=NNC(=O)CC3)cc21,n,n,n,u,n
O=C(CNc1cccc2ccccc12)c1ccc([N+](=O)[O-])cc1,n,u,n,14.1µM,u
COc1ccc(CCN=Cc2c(C)[nH]n(-c3ccc([N+](=O)[O-])cc3)c2=O)cc1OC,n,n,n,u,n
Cc1[nH]c2ccc(C(=O)Nc3ccc(F)cc3)cc2c1C,n,14µM[quencher],n,13µM,u
O=c1n(Cc2cc3c(cc2Cl)OCO3)c(=O)n2n1CC[C@H]1/C(=N\OC[C@@H](O)COCc3ccco3)[C@H]3O[C@@H]3[C@@H](O)[C@@H]12,n[11.2 µM],n[11.6 µM],n[11.2 µM],n[11.5 µM],n[11.6 µM]
O=C(O)C1Sc2[nH]c(=O)sc2C2c3cc(Br)ccc3OC(=O)C12 (stereo unspecified),n,n,n,x,n
O=C1c2ccccc2-c2n[nH]c(=O)c3ccc(N4CCCCC4)c1c23,n,u,n,14µM,n
CCOc1ccc(CNC(=O)Cn2nc(C)c3nn(-c4ccc(Cl)cc4)c(C)c3c2=O)cc1OC,n,n,n,u,u
Cc1cc(C)c(NC(=O)Cn2c(=O)c3cccn3c3ccccc32)c(C)c1,n,u,n,u,7.9µM
SMILES,TRb SRC2 PPI,Tau fluor counter,TexasRed fluor,Tau fibril ThT,Tau FP inhib
COc1ccc(C(=O)/C=C/c2cn(CC(O)CN3CCOCC3)c3ccccc23)cc1 (stereo unspecified),n,u,n,10µM,u
O=C(Cn1c(=O)c2cccn2c2ccccc21)Nc1cc(F)ccc1F,n,n,n,n,n
Cc1cccc(C2=NN(c3ccccc3)[C@H](CO)[C@H]2c2ccc(F)cc2)c1,n,32µM[quencher],n,u,u
O=C(CSc1nc(Nc2ccccc2)nc(N2CCOCC2)n1)Nc1ccc([N+](=O)[O-])cc1,n,12.6µM[quencher],n,u,u
COc1cc(NC(=O)c2ccc([N+](=O)[O-])o2)ccc1NC(=O)c1cccs1,n,n,n,u,n
CCC1CCCCN1CCCNC(=O)c1ccc2c(c1)N(Cc1cccc(C)c1)C(=O)c1ccccc1S2(=O)=O (stereo unspecified),n,u,n,n,n
CCOC(=O)c1cccc(NC(=O)Cn2c(=O)c3cccn3c3ccccc32)c1,n,u,n,u,13µM
